# The full list was thinned out, with the strongest signals kept by preference.
# B1: GNA (Galanthus nivalis), P30617 (protein)
# chain: MAKASLLILAAIFLGVITPSCLSDNILYSGETLSTGEFLNYGSFVFIMQEDCNLVLYDVDKPIWATNTGGLSRSCFLSMQTDGNLVVYNPSNKPIWASNTGGQNGNYVCILQKDRNVVIYGTDRWATGTHTGLVGIPASPPSEKYPTAGKIKLVTAK
# Key:
# Assay in all cases: glycan array binding signal (z-score within array); higher = stronger binding
# Conditions in all cases: glycan notation: IUPAC condensed, linker removed
# Fuc(a1-2)Gal(b1-4)Glc6S = target: Fuc(a1-2)Gal(b1-4)Glc6S
# How it was run: (§1)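 Arrays were curated from the Consortium for Functional Glycomics database, 3228 in total, and kept only where the protein sequence was available. Binding is expressed as a within-array Z-score. This score was averaged across arrays of the same protein sequence at different concentrations or buffers and across linkers, and negative values can be read as non-binding.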
# [1] = target: Fuc(a1-2)[Gal(a1-3)]Gal(b1-4)GlcNAc
# How it was run: as §1
# [2] = target: Fuc(a1-2)[Gal(a1-3)]Gal(b1-4)GlcNAc(b1-3)[Fuc(a1-2)[Gal(a1-3)]Gal(b1-4)GlcNAc(b1-6)]GalNAc
# How it was run: as §1
# [3] = target: Fuc(a1-2)[Gal(a1-3)]Gal(b1-4)[Fuc(a1-3)]GlcNAc(b1-3)GalNAc
# How it was run: as §1
# [4] = target: Fuc(a1-3)[Gal(b1-4)]GlcNAc(b1-4)Gal(b1-4)[Fuc(a1-3)]GlcNAc
# How it was run: as §1
# [5] = target: Gal(a1-3)Gal(b1-4)GlcNAc(b1-2)Man(a1-3)[Gal(a1-3)Gal(b1-4)GlcNAc(b1-2)Man(a1-6)]Man(b1-4)GlcNAc(b1-4)GlcNAc
# How it was run: as §1
# [6] = target: Gal(a1-3)Gal(b1-4)GlcNAc(b1-6)GalNAc
# How it was run: as §1
# [7] = target: Gal(a1-3)Gal(b1-4)[Fuc(a1-3)]GlcNAc(b1-2)Man(a1-3)[Gal(a1-3)Gal(b1-4)[Fuc(a1-3)]GlcNAc(b1-2)Man(a1-6)]Man(b1-4)GlcNAc(b1-4)GlcNAc
# How it was run: as §1
# [8] = target: Gal(b1-3)[Neu5Ac(a2-6)]GlcNAc(b1-4)Gal(b1-4)Glc
# How it was run: as §1
# [9] = target: Gal(b1-4)GalNAc(a1-3)[Fuc(a1-2)]Gal(b1-4)GlcNAc
# How it was run: as §1
# Gal(b1-4)GlcNAc = target: Gal(b1-4)GlcNAc
# How it was run: as §1
# Gal(b1-4)GlcNAc(b1-2)Man = target: Gal(b1-4)GlcNAc(b1-2)Man
# How it was run: as §1
# [10] = target: Gal(b1-4)GlcNAc(b1-2)Man(a1-6)[Man(a1-3)]Man(b1-4)GlcNAc(b1-4)GlcNAc
# How it was run: as §1
# [11] = target: Gal(b1-4)GlcNAc(b1-2)[Gal(b1-4)GlcNAc(b1-4)]Man(a1-3)[Gal(b1-4)GlcNAc(b1-2)[Gal(b1-4)GlcNAc(b1-6)]Man(a1-6)]Man(b1-4)GlcNAc(b1-4)GlcNAc
# How it was run: as §1
# [12] = target: Gal(b1-4)GlcNAc(b1-3)Gal(b1-4)Glc
# How it was run: as §1
# [13] = target: Gal(b1-4)GlcNAc(b1-3)Gal(b1-4)GlcNAc(b1-2)[Gal(b1-4)GlcNAc(b1-3)Gal(b1-4)GlcNAc(b1-6)]Man(a1-6)[Gal(b1-4)GlcNAc(b1-3)Gal(b1-4)GlcNAc(b1-2)Man(a1-3)]Man(b1-4)GlcNAc(b1-4)GlcNAc
# How it was run: as §1
# [14] = target: Gal(b1-4)GlcNAc(b1-3)Gal(b1-4)GlcNAc(b1-3)Gal(b1-4)GlcNAc
# How it was run: as §1
# [15] = target: Gal(b1-4)GlcNAc(b1-3)Gal(b1-4)GlcNAc(b1-3)Gal(b1-4)GlcNAc(b1-2)[Gal(b1-4)GlcNAc(b1-3)Gal(b1-4)GlcNAc(b1-3)Gal(b1-4)GlcNAc(b1-6)]Man(a1-6)[Gal(b1-4)GlcNAc(b1-3)Gal(b1-4)GlcNAc(b1-3)Gal(b1-4)GlcNAc(b1-2)Man(a1-3)]Man(b1-4)GlcNAc(b1-4)[Fuc(a1-6)]GlcNAc
# How it was run: as §1
# [16] = target: Gal(b1-4)GlcNAc(b1-3)Gal(b1-4)GlcNAc(b1-3)Gal(b1-4)GlcNAc(b1-3)Gal(b1-4)GlcNAc(b1-3)Gal(b1-4)GlcNAc(b1-2)[Gal(b1-4)GlcNAc(b1-3)Gal(b1-4)GlcNAc(b1-3)Gal(b1-4)GlcNAc(b1-3)Gal(b1-4)GlcNAc(b1-3)Gal(b1-4)GlcNAc(b1-6)]Man(a1-6)[Gal(b1-4)GlcNAc(b1-3)Gal(b1-4)GlcNAc(b1-3)Gal(b1-4)GlcNAc(b1-3)Gal(b1-4)GlcNAc(b1-3)Gal(b1-4)GlcNAc(b1-2)Man(a1-3)]Man(b1-4)GlcNAc(b1-4)[Fuc(a1-6)]GlcNAc
# How it was run: as §1
# [17] = target: Gal(b1-4)GlcNAc(b1-3)[Gal(b1-4)GlcNAc(b1-6)]Gal(b1-4)GlcNAc
# How it was run: as §1
# Gal3S(b1-4)GlcNAc6S = target: Gal3S(b1-4)GlcNAc6S
# How it was run: as §1
# Gal3S4S(b1-4)GlcNAc = target: Gal3S4S(b1-4)GlcNAc
# How it was run: as §1
# Gal3S6S(b1-4)GlcNAc = target: Gal3S6S(b1-4)GlcNAc
# How it was run: as §1
# [18] = target: GalNAc(b1-3)Gal(a1-6)Gal(b1-4)Glc
# How it was run: as §1
# GalNAc(b1-3)GalNAc = target: GalNAc(b1-3)GalNAc
# How it was run: as §1
# [19] = target: GlcNAc(b1-3)Gal(b1-4)GlcNAc(b1-3)[GlcNAc(b1-3)Gal(b1-4)GlcNAc(b1-3)]GalNAc
# How it was run: as §1
# [20] = target: Man(a1-2)Man(a1-3)[Man(a1-2)Man(a1-6)]Man(a1-6)[Man(a1-3)[Man(a1-6)]Man(a1-6)]Man(b1-4)GlcNAc(b1-4)GlcNAc
# How it was run: as §1
# [21] = target: Man(a1-2)Man(a1-3)[Man(a1-6)]Man(a1-6)[Man(a1-2)Man(a1-3)]Man(b1-4)GlcNAc(b1-4)GlcNAc
# How it was run: as §1
# [22] = target: Man(a1-2)Man(a1-6)[Man(a1-3)]Man(a1-6)[Man(a1-2)Man(a1-2)Man(a1-3)]Man(b1-4)GlcNAc(b1-4)GlcNAc
# How it was run: as §1
# Man(a1-3)[Man(a1-6)]Man = target: Man(a1-3)[Man(a1-6)]Man
# How it was run: as §1
# [23] = target: Man(a1-3)[Man(a1-6)]Man(a1-6)[Man(a1-2)Man(a1-3)]Man(b1-4)GlcNAc(b1-4)GlcNAc
# How it was run: as §1
# [24] = target: Man(a1-3)[Man(a1-6)]Man(a1-6)[Man(a1-3)]Man
# How it was run: as §1
# [25] = target: Man(a1-3)[Man(a1-6)]Man(a1-6)[Man(a1-3)]Man(b1-4)GlcNAc(b1-4)GlcNAc
# How it was run: as §1
# [26] = target: Man(a1-3)[Man(a1-6)]Man(b1-4)GlcNAc(b1-4)GlcNAc
# How it was run: as §1
# [27] = target: Man(a1-3)[Man(a1-6)]Man(b1-4)GlcNAc(b1-4)[Fuc(a1-6)]GlcNAc
# How it was run: as §1
# [28] = target: Neu5Ac(a2-3)Gal(b1-3)GalNAc(b1-4)[Neu5Ac(a2-8)Neu5Ac(a2-3)]Gal(b1-4)Glc
# How it was run: as §1
# [29] = target: Neu5Ac(a2-3)Gal(b1-4)GlcNAc(b1-3)Gal(b1-4)GlcNAc(b1-2)Man(a1-3)[Neu5Ac(a2-3)Gal(b1-4)GlcNAc(b1-3)Gal(b1-4)GlcNAc(b1-2)Man(a1-6)]Man(b1-4)GlcNAc(b1-4)GlcNAc
# How it was run: as §1
# [30] = target: Neu5Ac(a2-3)Gal(b1-4)GlcNAc(b1-3)Gal(b1-4)GlcNAc(b1-3)GalNAc
# How it was run: as §1
# [31] = target: Neu5Ac(a2-3)[GalNAc(b1-4)]Gal(b1-4)GlcNAc(b1-3)GalNAc
# How it was run: as §1
# [32] = target: Neu5Ac(a2-6)Gal(b1-4)GlcNAc(b1-2)Man(a1-3)Man(b1-4)GlcNAc(b1-4)GlcNAc
# How it was run: as §1
# [33] = target: Neu5Ac(a2-6)Gal(b1-4)GlcNAc(b1-2)Man(a1-3)[GlcNAc(b1-4)][Neu5Ac(a2-6)Gal(b1-4)GlcNAc(b1-2)Man(a1-6)]Man(b1-4)GlcNAc(b1-4)GlcNAc
# How it was run: as §1
# [34] = target: Neu5Ac(a2-6)Gal(b1-4)GlcNAc(b1-3)Gal(b1-4)GlcNAc(b1-3)Gal(b1-4)GlcNAc(b1-2)Man(a1-3)[Neu5Ac(a2-6)Gal(b1-4)GlcNAc(b1-3)Gal(b1-4)GlcNAc(b1-3)Gal(b1-4)GlcNAc(b1-2)Man(a1-6)]GalNAc
# How it was run: as §1
# [35] = target: Neu5Ac(a2-6)GalNAc(b1-4)GlcNAc6S
# How it was run: as §1
# [36] = target: Neu5Ac(a2-8)Neu5Ac(a2-3)Gal(b1-3)GalNAc(b1-4)[Neu5Ac(a2-3)]Gal(b1-4)Glc
# How it was run: as §1
# [37] = target: Neu5Ac(a2-8)Neu5Ac(a2-3)Gal(b1-4)GlcNAc
# How it was run: as §1
# [38] = target: Neu5Ac(a2-8)Neu5Ac(a2-8)Neu5Ac
# How it was run: as §1
# Neu5Ac(b1-6)GalNAc = target: Neu5Ac(b1-6)GalNAc
# How it was run: as §1
# [39] = target: Neu5Gc(a2-3)Gal(b1-3)[Fuc(a1-4)]GlcNAc
# How it was run: as §1
# [40] = target: Neu5Gc(a2-6)Gal(b1-4)GlcNAc
# How it was run: as §1
binder,measurement,setting,value
B1,glycan array binding signal (z-score),Fuc(a1-2)Gal(b1-4)Glc6S,-0.048
same,glycan array binding signal (z-score),[1],-0.241
same,glycan array binding signal (z-score),[2],-0.171
same,glycan array binding signal (z-score),[3],-0.127
same,glycan array binding signal (z-score),[4],-0.127
same,glycan array binding signal (z-score),[5],2.17
same,glycan array binding signal (z-score),[6],-0.182
same,glycan array binding signal (z-score),[7],-0.106
same,glycan array binding signal (z-score),[8],-0.195
same,glycan array binding signal (z-score),[9],-0.192
same,glycan array binding signal (z-score),Gal(b1-4)GlcNAc,-0.172
same,glycan array binding signal (z-score),Gal(b1-4)GlcNAc(b1-2)Man,-0.167
same,glycan array binding signal (z-score),[10],3.11
same,glycan array binding signal (z-score),[11],0.166
same,glycan array binding signal (z-score),[12],-0.076
same,glycan array binding signal (z-score),[13],-0.093
same,glycan array binding signal (z-score),[14],-0.163
same,glycan array binding signal (z-score),[15],-0.116
same,glycan array binding signal (z-score),[16],-0.018
same,glycan array binding signal (z-score),[17],-0.21
same,glycan array binding signal (z-score),Gal3S(b1-4)GlcNAc6S,0.332
same,glycan array binding signal (z-score),Gal3S4S(b1-4)GlcNAc,-0.065
same,glycan array binding signal (z-score),Gal3S6S(b1-4)GlcNAc,-0.101
same,glycan array binding signal (z-score),[18],-0.142
same,glycan array binding signal (z-score),GalNAc(b1-3)GalNAc,-0.175
same,glycan array binding signal (z-score),[19],-0.172
same,glycan array binding signal (z-score),[20],6.07
same,glycan array binding signal (z-score),[21],2.23
same,glycan array binding signal (z-score),[22],3.2
same,glycan array binding signal (z-score),Man(a1-3)[Man(a1-6)]Man,4.73
same,glycan array binding signal (z-score),[23],5.86
same,glycan array binding signal (z-score),[24],3.04
same,glycan array binding signal (z-score),[25],5.35
same,glycan array binding signal (z-score),[26],9.48
same,glycan array binding signal (z-score),[27],6.97
same,glycan array binding signal (z-score),[28],-0.155
same,glycan array binding signal (z-score),[29],0.02
same,glycan array binding signal (z-score),[30],-0.172
same,glycan array binding signal (z-score),[31],-0.073
same,glycan array binding signal (z-score),[32],-0.17
same,glycan array binding signal (z-score),[33],-0.182
same,glycan array binding signal (z-score),[34],-0.029
same,glycan array binding signal (z-score),[35],-0.173
same,glycan array binding signal (z-score),[36],-0.169
same,glycan array binding signal (z-score),[37],-0.178
same,glycan array binding signal (z-score),[38],-0.155
same,glycan array binding signal (z-score),Neu5Ac(b1-6)GalNAc,-0.21
same,glycan array binding signal (z-score),[39],-0.154
same,glycan array binding signal (z-score),[40],-0.116
